The values that follow come from PubChem BioAssay.

The source made the active and inactive calls.

Test [1] can be described thus: small molecules captured by biotinylated probe aFSTL3 – biochemical, small-molecule microarray, fluorescence 635/667, stem cell growth factor project, primary screen (AID 1064).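 Note: measures binding of the biotinylated anti-FSTL3 antibody to printed compounds.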 The conditions noted are these: higher = more signal.
The nature of test [2]: binders from COS7 lysate, DM2A8 probe, primary screen, torsin A project, cell lysate, small-molecule microarray, fluorescence 635/667 (AID 1065). The conditions noted are these: higher = more signal, COS7 lysate expressing mutant human TOR1A.
A short description of test [3]: small molecules captured by biotinylated probe aFGF2 – biochemical, small-molecule microarray, fluorescence 635/667, stem cell growth factor project, primary screen (AID 1067).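 Note: measures binding of biotinylated aFGF2 protein to printed compounds on slides; z-score merges feature fluorescence and signal-to-noise across triplicate slides.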 The conditions noted are these: higher = more signal.
Test [4] can be described thus: small molecules captured by biotinylated probe aFGF10 – biochemical, small-molecule microarray, fluorescence 635/667, stem cell growth factor project, primary screen (AID 1071).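 Note: score merges 667 nm spot intensity and signal to noise from triplicate slides.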 The conditions noted are these: higher = more signal.
For test [5], the target named is Neurogenic locus notch homolog protein 2 (Homo sapiens) (UniProt Q04721). The test can be described thus: small molecules binding Notch2 protein – biochemical, small-molecule microarray, 635 nm fluorescence, stem cell growth factors, primary screen (AID 1073). The note with it: higher = more signal.
Test [6] addresses Pro-neuregulin-1, membrane-bound isoform (Homo sapiens) (UniProt Q02297). The test can be described thus: small molecules binding neuregulin-1 protein – biochemical, small-molecule microarray, fluorescence 635/667, psychiatric disease protein project, primary screen (AID 1075).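 Note: score combines 667 nm spot fluorescence with signal to noise.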 The note with it: NRG1 binding, 635 nm fluorescence, higher = more signal.
Test [7] has as its system Neuregulin-1 EGF-like domain. The test can be described thus: small molecules binding NRG1 EGF domain – biochemical, small-molecule microarray, 635 nm fluorescence, primary screen (AID 1081).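 Note: binding of the protein to compounds printed on small-molecule microarray slides.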 The note with it: higher = more signal.
Test [8] in a line: FRG1 expression reporter modulators in myotubes – cell-based, C2C12 myotubes, firefly/Renilla luciferase, luminescence, FRG1 inhibition for FSHD, primary screen (AID 1084). The note with it: FRG1 promoter luciferase, higher = more signal, called active from +8 up or from −8 down.
The nature of test [9]: small molecules captured by biotinylated probe aFST – biochemical, small-molecule microarray, fluorescence 635/667, stem cell growth factor project, primary screen (AID 1086).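 Note: score merges 667 nm fluorescence with signal-to-noise of each printed compound spot.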 The note with it: higher = more signal.
Test [10] in a line: binders of probe aHhip on microarray, primary screen, stem cell growth factor project, biochemical, small-molecule microarray, fluorescence 635/667 (AID 1087).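 Note: score merges spot fluorescence at 667nm with spot signal to noise ratio.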 The conditions noted are these: higher = more signal.
Test [11] relates to PRMT1 (protein arginine N-methyltransferase 1). The test can be described thus: small molecules binding arginine methyltransferase PRMT1 – biochemical, small-molecule microarray, 635 nm fluorescence, primary screen (AID 1088).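 Note: binding of Prmt1 protein to compounds spotted on small-molecule microarray slides.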 The conditions noted are these: higher = more signal.
Test [12] in a line: growth effects on S. cerevisiae YJM789 – YJM789 clinical isolate, OD600, 24 h, basal, primary screen (AID 1089).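 Note: growth of clinical yeast isolate S. cerevisiae YJM 789 seeded 1000 cells per well; test concentration not given here.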 The note with it: higher = more signal, called active from +8 up or from −8 down.
Test [13] in a line: S. pombe growth modifiers, basal conditions – strain 972, OD600, 24 h, no modulator, primary screen (AID 1090).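 Note: basal condition with compound alone and no growth modifier present; test concentration not given here.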 The conditions noted are these: S. pombe 972 growth, higher = more signal, called active from +8 up or from −8 down.
The nature of test [14]: budding yeast growth modifiers under rapamycin – strain BY4716, OD600, 96 h, primary screen (AID 1091). Note: test concentration not given here. The note with it: S. cerevisiae BY4716 + rapamycin, higher = more signal, called active from +8 up or from −8 down.
Test [15] concerns the target Torsin-1A-interacting protein 2 (Homo sapiens) (UniProt Q8NFQ8). The test can be described thus: small molecules binding lysate-expressed LULL1 – cell lysate, human LULL1 lysate, 635/667 nm fluorescence, primary screen (AID 1092).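 Note: probe is lysate of COS7 cells overexpressing human LULL1; score merges per-feature 667 nm fluorescence with signal-to-noise.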 The conditions noted are these: small-molecule microarray, hLULL1 lysate binding, 635 nm fluorescence; higher = more signal.
A short description of test [16]: optical density change of DRC41 E. coli – strain DRC41, OD650, 24 h, E. coli filamentation project, primary screen (AID 1093).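 Note: MC1000 strain lacking acrAB efflux and sulA so SOS filamentation is blocked; test concentration not given here.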 The note with it: E. coli DRC41 growth, higher = more signal, called active from +8 up or from −8 down.
Test [17] is described as follows: probe aLefty2 binding to arrayed compounds – biochemical, biotinylated probe, 635/667 nm fluorescence, primary screen (AID 1094).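 Note: score merges spot fluorescence near 667 nm with spot signal-to-noise ratio.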 The note with it: small-molecule microarray, higher = more signal.
For test [18], the system named is Noggin (protein binding on small-molecule microarray). The test can be described thus: small molecules binding Noggin protein – biochemical, 635/667 nm fluorescence, primary screen (AID 1095).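 Note: score merges 667 nm feature fluorescence with signal to noise over triplicate slides.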 The note with it: 635 nm fluorescence, higher = more signal.
For test [19], the target named is Neurogenic locus notch homolog protein 3 (Homo sapiens) (UniProt Q9UM47). The test can be described thus: small molecules binding NOTCH3 protein – biochemical, 635/667 nm fluorescence, primary screen (AID 1096). The note with it: small-molecule microarray, 635 nm fluorescence, higher = more signal.
A short description of test [20]: probe aEGFR binding to arrayed compounds – biochemical, biotinylated probe, 635/667 nm fluorescence, primary screen (AID 1097).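 Note: probe is a biotinylated anti-EGFR antibody binding compounds printed on slides; score combines fluorescence near 667 nm and signal to noise of each spot.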 The conditions noted are these: small-molecule microarray, higher = more signal.

Sequence of Pro-neuregulin-1, membrane-bound isoform (Homo sapiens) (Q02297 whole entry, looked up, the tested form may be a part, canonical isoform): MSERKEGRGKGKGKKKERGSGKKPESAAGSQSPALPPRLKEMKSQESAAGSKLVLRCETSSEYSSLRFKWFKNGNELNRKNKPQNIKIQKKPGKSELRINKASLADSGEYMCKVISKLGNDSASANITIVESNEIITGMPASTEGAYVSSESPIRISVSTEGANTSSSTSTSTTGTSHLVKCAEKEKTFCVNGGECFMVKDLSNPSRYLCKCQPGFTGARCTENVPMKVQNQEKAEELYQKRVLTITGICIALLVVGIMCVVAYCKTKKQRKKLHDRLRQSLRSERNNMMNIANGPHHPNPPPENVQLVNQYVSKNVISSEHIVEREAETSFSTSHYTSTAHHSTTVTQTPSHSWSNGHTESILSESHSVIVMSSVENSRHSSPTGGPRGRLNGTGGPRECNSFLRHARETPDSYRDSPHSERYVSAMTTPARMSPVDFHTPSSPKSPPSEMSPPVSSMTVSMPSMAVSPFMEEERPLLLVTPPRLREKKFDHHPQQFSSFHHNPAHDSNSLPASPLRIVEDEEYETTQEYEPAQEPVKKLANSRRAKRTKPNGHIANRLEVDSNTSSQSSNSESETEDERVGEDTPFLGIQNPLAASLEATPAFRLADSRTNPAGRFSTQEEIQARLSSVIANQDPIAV
Sequence of Neurogenic locus notch homolog protein 2 (Homo sapiens) (Q04721 whole entry, looked up, canonical isoform): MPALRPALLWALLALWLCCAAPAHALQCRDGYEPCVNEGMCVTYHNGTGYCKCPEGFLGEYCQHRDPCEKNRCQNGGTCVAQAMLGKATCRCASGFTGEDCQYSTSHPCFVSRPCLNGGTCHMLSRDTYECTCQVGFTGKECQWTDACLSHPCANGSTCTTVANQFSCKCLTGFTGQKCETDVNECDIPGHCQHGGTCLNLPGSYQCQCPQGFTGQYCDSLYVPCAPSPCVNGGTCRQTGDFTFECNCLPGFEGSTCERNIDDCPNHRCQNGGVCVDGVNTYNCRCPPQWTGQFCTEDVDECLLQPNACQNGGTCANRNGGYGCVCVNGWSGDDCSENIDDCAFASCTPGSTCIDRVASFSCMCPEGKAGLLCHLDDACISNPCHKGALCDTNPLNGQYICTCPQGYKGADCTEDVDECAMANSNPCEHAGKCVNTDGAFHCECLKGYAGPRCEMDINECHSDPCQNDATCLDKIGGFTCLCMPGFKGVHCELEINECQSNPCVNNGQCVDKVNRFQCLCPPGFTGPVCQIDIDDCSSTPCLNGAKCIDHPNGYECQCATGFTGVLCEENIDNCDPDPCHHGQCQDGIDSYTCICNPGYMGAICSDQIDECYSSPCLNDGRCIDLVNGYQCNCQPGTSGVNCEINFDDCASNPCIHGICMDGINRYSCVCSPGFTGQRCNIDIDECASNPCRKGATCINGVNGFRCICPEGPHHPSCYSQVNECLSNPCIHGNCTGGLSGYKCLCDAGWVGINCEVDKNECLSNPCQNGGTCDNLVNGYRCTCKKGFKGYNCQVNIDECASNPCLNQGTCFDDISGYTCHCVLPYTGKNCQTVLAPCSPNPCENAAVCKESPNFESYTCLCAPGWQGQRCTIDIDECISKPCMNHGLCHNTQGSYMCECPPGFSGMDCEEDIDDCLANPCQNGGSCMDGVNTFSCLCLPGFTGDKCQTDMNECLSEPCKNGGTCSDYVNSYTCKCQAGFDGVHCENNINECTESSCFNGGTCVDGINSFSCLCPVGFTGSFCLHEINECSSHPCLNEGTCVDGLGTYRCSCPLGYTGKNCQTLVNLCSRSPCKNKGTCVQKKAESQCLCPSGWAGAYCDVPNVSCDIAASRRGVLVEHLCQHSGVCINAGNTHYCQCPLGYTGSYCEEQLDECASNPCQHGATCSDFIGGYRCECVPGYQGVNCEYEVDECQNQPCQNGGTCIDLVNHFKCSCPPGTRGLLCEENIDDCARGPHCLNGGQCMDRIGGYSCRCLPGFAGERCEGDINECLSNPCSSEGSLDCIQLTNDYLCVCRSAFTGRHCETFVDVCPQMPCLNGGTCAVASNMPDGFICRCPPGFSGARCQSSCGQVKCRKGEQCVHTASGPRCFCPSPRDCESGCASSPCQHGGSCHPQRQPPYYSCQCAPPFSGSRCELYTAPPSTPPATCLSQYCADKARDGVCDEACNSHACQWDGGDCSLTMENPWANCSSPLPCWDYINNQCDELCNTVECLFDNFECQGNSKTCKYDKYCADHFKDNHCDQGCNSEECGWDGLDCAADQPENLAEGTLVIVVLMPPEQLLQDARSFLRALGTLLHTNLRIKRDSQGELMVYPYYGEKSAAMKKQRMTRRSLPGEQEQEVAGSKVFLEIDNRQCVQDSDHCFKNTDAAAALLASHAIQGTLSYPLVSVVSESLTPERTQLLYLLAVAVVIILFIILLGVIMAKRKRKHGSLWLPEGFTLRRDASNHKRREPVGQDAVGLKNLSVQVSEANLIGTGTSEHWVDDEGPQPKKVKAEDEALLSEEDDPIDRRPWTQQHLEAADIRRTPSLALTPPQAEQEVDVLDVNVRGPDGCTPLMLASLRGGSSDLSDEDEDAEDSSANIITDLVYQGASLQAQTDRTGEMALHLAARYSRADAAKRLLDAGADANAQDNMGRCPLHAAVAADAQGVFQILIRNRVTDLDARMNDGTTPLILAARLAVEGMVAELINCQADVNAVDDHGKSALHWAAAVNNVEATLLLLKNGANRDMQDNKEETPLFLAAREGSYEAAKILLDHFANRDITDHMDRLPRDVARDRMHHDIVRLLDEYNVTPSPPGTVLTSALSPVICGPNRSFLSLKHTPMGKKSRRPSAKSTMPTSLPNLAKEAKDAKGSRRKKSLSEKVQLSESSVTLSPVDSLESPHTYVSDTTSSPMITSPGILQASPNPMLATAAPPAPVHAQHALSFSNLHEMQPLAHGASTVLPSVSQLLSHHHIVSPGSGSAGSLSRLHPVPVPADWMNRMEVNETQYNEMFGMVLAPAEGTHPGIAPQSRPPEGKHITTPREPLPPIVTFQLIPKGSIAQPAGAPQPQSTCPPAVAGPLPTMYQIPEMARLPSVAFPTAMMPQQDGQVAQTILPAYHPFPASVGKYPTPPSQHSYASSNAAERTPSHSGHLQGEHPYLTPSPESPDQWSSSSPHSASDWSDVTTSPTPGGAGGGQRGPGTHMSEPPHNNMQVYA
Sequence of Torsin-1A-interacting protein 2 (Homo sapiens) (Q8NFQ8 whole entry, looked up): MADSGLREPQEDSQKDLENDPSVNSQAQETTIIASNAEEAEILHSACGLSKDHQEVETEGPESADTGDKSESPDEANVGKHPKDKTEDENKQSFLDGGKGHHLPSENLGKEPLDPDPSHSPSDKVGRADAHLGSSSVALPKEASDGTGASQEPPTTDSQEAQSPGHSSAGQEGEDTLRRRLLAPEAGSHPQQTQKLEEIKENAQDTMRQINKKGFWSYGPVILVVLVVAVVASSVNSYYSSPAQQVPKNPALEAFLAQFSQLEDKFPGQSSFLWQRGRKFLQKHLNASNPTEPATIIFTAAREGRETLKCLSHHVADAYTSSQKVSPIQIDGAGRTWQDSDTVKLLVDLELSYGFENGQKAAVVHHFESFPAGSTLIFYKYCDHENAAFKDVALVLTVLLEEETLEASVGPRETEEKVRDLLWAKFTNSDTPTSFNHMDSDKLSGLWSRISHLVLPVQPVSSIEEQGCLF

On to `C=CC[C@]1(C(=O)N2CCCCC2)N=C(c2ccc(OCCCO)cc2)O[C@H]1c1ccccc1`, for which the composite z-score in test [1] turned out to be 1.08; in test [2], 0.785; in test [3], 0.0472; in test [4] it was 0.452; in [5], 0.668; in test [6] it was 1.77. Moreover, the composite z-score in test [7] was determined as 1.17; in test [9], 1.63; in test [10] it was 1.27; in test [11], 1.58; in test [15], 3.21; in test [17] it was 0.495. For the same compound, the results for the composite z-score in [18], in test [19] and in [20] were 1.06, 0.369 and 0.35, respectively. Besides, the z-score is -1.11 (inactive) in test [8]; -1.97 (inactive) in test [12]; -5.54 (inactive) in [13]; -2.04 (inactive) in [14]; 1.14 (inactive) in [16].

For the compound `C=CC[C@]12N=C(c3ccc(OCCCO)cc3)O[C@H]1c1ccccc1N(Cc1ccccc1)C2=O`, the composite z-score in test [1] is 1.67; in test [2] it was 0.473; in [3] it was -0.0316; in [4], -0.138; in [5] it was 0.877; in test [6], 0.138. Moreover, the composite z-score in test [7] turned out to be 0.774; in test [9], 0.625; in [10] it was 0.0176; in [11], 1.46; in test [15] it was 1.04; in test [17], 0.331. Moreover, the composite z-score in test [18] was 0.313; in test [19] it was 0.483; in test [20] it was -0.0692. The z-score in test [8] was -2.33 (inactive); in test [12], -0.523 (inactive); in test [13], -0.371 (inactive); in test [14], 1.89 (inactive); in test [16], 0.508 (inactive).

Take `C=CCOC(=O)[C@H]1[C@@H]2C(=O)O[C@@H](c3ccccc3)[C@@H](c3ccccc3)N2[C@@H](c2ccc(OCCOC(=O)[C@@H]3C[C@@H]4C(=O)N5CCC[C@H]5C(=O)N4[C@@H]3c3cccc(OCCO)c3)cc2)[C@]12C(=O)Nc1ccccc12`: the composite z-score in [1] is 0.0458; in [2], 0.629; in test [3] it was 0.0584; in [4], 0.808; in [5] it was 0.761; in test [6], 1.26. Also, the composite z-score came out at 1.31 in test [7]; 0.356 in test [9]; 0.382 in test [10]; 1.53 in test [11]; 2.64 in test [15]; 0.108 in [17]. Moreover, the composite z-score in test [18] amounted to 0.98; in test [19], 1.13; in [20], 0.0617. Also, the z-score in [8] is 0.999 (inactive); in test [12], 1.06 (inactive); in [13] it was 0.983 (inactive); in test [14], 2.72 (inactive); in test [16], 0.0706 (inactive).

Consider `COC(=O)c1c(CC[C@@H](CO)NC(=O)N[C@@H](C)Cn2cc(C3(O)CCCCC3)nn2)oc(C(C)=O)c1C(=O)OC`, for which the composite z-score in [1] was -0.548; in [2], 1.14; in [3], -0.0512; in test [4], 1.01; in test [5], 1.25; in test [6] it was 0.518. For the same compound, the composite z-score is 1.3 in test [7]; 0.817 in test [9]; -0.184 in test [10]; 1.54 in test [11]; 1.16 in test [15]; 0.0621 in test [17]. For the same compound, the composite z-score in [18] was 1.16; in test [19] it was 1.05; in [20], 0.173. Also, the z-score in test [8] is 1.2 (inactive); in test [12], 0.34 (inactive); in test [13] it was -0.261 (inactive); in [14], 0.107 (inactive); in [16] it was -0.338 (inactive).

`COC(=O)[C@@]1(Cc2ccc(OC)cc2)[C@H]2c3cc(C(=O)N(C)C)n(CCN4CNCC4=O)c3C[C@H]2CN1C(=O)c1ccccc1`: the composite z-score was 0.39 in test [1]; 1.47 in [2]; 0.0432 in test [3]; -0.0075 in test [4]; 1.27 in test [5]; 1.51 in [6]. Also, the composite z-score in [7] is 1.3; in [9] it was 0.384; in [10], 0.983; in test [11], -1.13; in test [15], 0.324; in test [17] it was -0.0877. The figures for the composite z-score in test [18], in test [19] and in [20] were 0.788, -0.325 and 0.107, respectively. Further, the z-score in test [8] was 0.124 (inactive); in test [12], -0.693 (inactive); in [13] it was 0.687 (inactive); in test [14] it was -0.567 (inactive); in test [16], 0.288 (inactive).
